Each structure is given as a SMILES string. Screen size: about 52,000 compounds; about 4,300 (8.3%) were called active. The entries come from a sample that favours actives as a whole. A number with no mark means an inactive call. Rule as the data show it: active = survival mostly below about 52% (no sharp cut-off); inactive = mostly above about 56%.

Among the data in PubChem BioAssay AID463173 (ICCB-Longwood Screening Facility, Harvard Medical School, 2010) are survival values, retold here.

This experiment relates to DeltatarO mutant. Nature of the experiment: growth inhibition of S. aureus wild type versus tarO mutant, primary screen, teichoic acid synthesis inhibitors, RN4220, OD600 (AID 463173). As to conditions: OD600, 18 h, active compounds read low, screened at 18.75 µg/mL (by protocol).
With `Cc1ccc(Cl)cc1NC(=O)CSCc1cnn(-c2ccccc2)c1-n1cccc1`, the survival was 70%.
For the compound `Cn1c(COc2ccccc2C(C)(C)C)nc2ccccc21`, the survival is 5% (active).
As for `CCOC(=O)c1ccc(NC(=O)c2nc(SC(C)C)ncc2Cl)cc1`, the survival was 107%.
As to `CCOCCc1nn2c(=O)cc(COC(=O)c3ccc(NC(=O)C4CCCCC4)cc3)nc2s1`, the survival was 70%.
In the case of `O=C(c1ccc(CS(=O)(=O)c2c(Cl)cccc2Cl)o1)N1CCN(c2ccccc2)CC1`, the survival was 107%.
With `CCOC(=O)COc1nc(C)c(Br)c(OC)n1`, the survival was 81%.
`CCN(C(=O)c1cn(CC(C)C)c(=O)c2cc(OC)c(OC)cc12)c1cc(OC)ccc1OC`: the survival was 55%.
With `CCN(CC)S(=O)(=O)c1ccc2c(c1)N(CC(=O)Nc1c(C)cccc1C)C(=O)C1CCCN21` (configuration not stated), the survival is 89%.
In the case of `CCOc1ccc(NC(=O)c2c(NC(=O)Cc3ccccc3)sc3c2CCCCC3)cc1` it was 48%; in that of `Cc1c(Cl)cccc1NC(=O)CCn1c(=O)c2cccn2c2ccccc21`, 49%; in that of `FC(F)(F)c1cccc(Nc2c3c(nc4ccc(Cl)cc24)CCC3)c1`, 9% (active).
Turning to `Cc1ccc(Cl)cc1-n1c(=O)cc(N2CCN(c3ccccc3)CC2)[nH]c1=O`, the survival was 92%.
On to `Cc1ccc(NC(=O)NCCOCCn2c(=O)oc3ccccc32)c(C)c1`, for which the survival is 70%.
For `CCOC(=O)c1c(C)oc2nc(C)nc(N3CCN(c4ccccc4)CC3)c12`, the survival is 83%.
`CCCn1cc(S(=O)(=O)c2cc(C)ccc2C)c(=O)c2cc(F)c(N3CCN(CC)CC3)cc21`: the survival is 80%.
As to `CCCCNC(=O)c1cc2n(n1)CCCN(Cc1ccc(C)cc1)C2=O`, the survival was 32% (active).
Turning to `O=C(NC1CCCCC1)NC1CCN(Cc2nnnn2Cc2ccc(F)cc2)CC1`, the survival was 88%.
As for `FC(F)(F)c1nnc2c3ccccc3c(Cl)nn12`, the survival is 95%.
On to `COc1cc2ccccc2cc1C(=O)Nc1cccc(-c2nc3cc(C)c(C)cc3o2)c1`, for which the survival was 41% (active).
For `Cc1ccc(NC(=O)CCc2nc3cccnc3n2-c2ccccc2)cc1`, the survival is 80%.
In the case of `O=C(Nc1sc2c(c1C(=O)NCC1CCCO1)CCC2)c1cc(=O)c2ccccc2o1` (configuration not stated) it was 66%.
Regarding `Cc1ccc(C)c(Cn2c(=O)n(-c3ccc(F)cc3)c(=O)c3sc4ccccc4c32)c1`, the survival is 95%.
For the compound `CCOC(=O)c1cccc(NC(=O)c2cc3ccccn3n2)c1`, the survival is 124%.
On to `CCCCN(C)CCCNC(=O)c1cc(-c2ccc(Br)s2)nc2ccccc12`, for which the survival was 33%.
For `O=C(NC1CCCCC1)c1ccc(S(=O)(=O)N2CCCC2)cc1`, the survival is 79%.
For the compound `COc1ccc(NC(=O)C2CCCN(C(=O)c3cnn(-c4ccccc4)c3-n3cccc3)C2)cc1` (configuration not stated), the survival was 70%.
For `O=C(Cn1c(SCCOc2ccccc2Cl)nc2ccccc21)N1CCOCC1`, the survival is 39% (active).
